Rows were chosen to be rich in hits. Some 1.9% of all compounds tested hit in one or more screens of this group.
LYPLA2 counter: LYPLA2 (human) inhibition in PME1 counter-screen. O95372. inhibition, % at 5.9 µM. recombinant LYPLA2, FP-Rh probe fluorescence polarization. 320,000 tested, 0.38% active;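 active = inhibition above the screen-wide mean plus 3 SD, limit set per campaign, cut at about 26% in these data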
Target sequence (O95372 whole entry, looked up): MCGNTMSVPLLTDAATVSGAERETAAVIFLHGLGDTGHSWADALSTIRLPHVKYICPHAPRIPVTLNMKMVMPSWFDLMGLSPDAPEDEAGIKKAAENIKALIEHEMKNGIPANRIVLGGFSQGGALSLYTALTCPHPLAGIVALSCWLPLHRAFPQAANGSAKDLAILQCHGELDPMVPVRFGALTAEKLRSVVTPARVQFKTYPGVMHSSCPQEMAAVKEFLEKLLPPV
Fam108B counter: counter-screen for RBBP9 inhibitors: inhibitors of mouse Fam108B; recombinant Fam108B, FP-Rh probe fluorescence polarization; 300,000 tested, 0.33% active; inhibition, % at 9.51 µM; AID 1947;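 active = inhibition above the screen mean inhibition plus 3 SD, computed separately per campaign, cut at about 18% in these data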;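 note: inhibitors lower polarization as less probe binds the enzyme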
PREPL inhibitor: inhibitors of human prolyl oligopeptidase-like enzyme PREPL; recombinant PREPL, fluorescence polarization activity-based probe; inhibition, % at 5.96 µM; 320,000 tested, 0.68% active; in the data active = inhibition above about 43%
GSTO1 inh: counter-screen for RBBP9 inhibitors: inhibitors of human GSTO1 | inhibition, % at 5.96 µM | 300,000 tested, 1.1% active | P78417 | recombinant GSTO1, activity-based probe fluorescence polarization | AID 1974;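 active = inhibition above the campaign mean inhibition plus 3 SD, cut at about 35% in these data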
LYPLA1 counter: blocks human lysophospholipase 1, a PME1 counter-screen; inhibition, % at 5.9 µM; recombinant LYPLA1, FP-Rh probe fluorescence polarization; AID 2174; 320,000 tested, 0.16% active;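 active = inhibition above the mean of all tested compounds plus 3 SD, set per campaign, cut at about 14% in these data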;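 note: inhibitors block serine hydrolase probe labeling of LYPLA1 so polarization falls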
PME-1 inh: blocks human protein phosphatase methylesterase 1; Q9Y570; recombinant PME-1, FP-Rh probe fluorescence polarization; inhibition, % at 5.9 µM; 320,000 tested, 0.53% active;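 active = inhibition above the campaign mean of all compounds plus 3 SD, cut at about 26% in these data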;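 note: competitive labeling of PME-1 active site by serine hydrolase directed probe; inhibitors block probe labeling so polarization falls and inhibition rises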
Target sequence (Q9Y570 whole entry, looked up): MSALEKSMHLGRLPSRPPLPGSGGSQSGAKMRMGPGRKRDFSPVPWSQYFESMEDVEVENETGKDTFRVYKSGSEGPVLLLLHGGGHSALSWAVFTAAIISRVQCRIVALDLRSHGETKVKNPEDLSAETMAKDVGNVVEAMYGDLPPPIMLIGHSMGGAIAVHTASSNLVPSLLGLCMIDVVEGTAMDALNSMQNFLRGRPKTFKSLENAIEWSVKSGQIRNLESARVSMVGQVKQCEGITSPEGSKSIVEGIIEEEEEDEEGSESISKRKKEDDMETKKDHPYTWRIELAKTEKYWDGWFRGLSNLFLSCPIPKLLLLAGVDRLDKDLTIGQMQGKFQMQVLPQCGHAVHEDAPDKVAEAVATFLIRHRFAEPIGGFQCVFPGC
GSTO1 inh conf: GSTO1 (human) inhibition, confirmation; shares compounds with GSTO1 inh; recombinant GSTO1, probe fluorescence polarization; inhibition, % at 5.96 µM; 2,400 tested, 54% active; AID 2176;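 active = inhibition above the primary screen's cutoff, its mean inhibition plus 3 SD, cut at about 35% in these data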;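 note: loss of polarization as inhibitors block binding of rhodamine sulfonate ester activity probe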
A number is an active result; . = inactive; / = not tested or not shown.

SMILES	LYPLA2 counter	Fam108B counter	PREPL inhibitor	GSTO1 inh	LYPLA1 counter	PME-1 inh	GSTO1 inh conf
COC(=O)CCC(=O)OC1(C)C(=O)C=C2C=C3CCCN3C=C2C1=O (stereo not given)	.	.	.	38	.	.	.
Cc1c(NC(=O)C(C)OC(=O)c2ccc([N+](=O)[O-])s2)c(=O)n(-c2ccccc2)n1C (stereo not given)	.	.	.	44	.	.	.
Cc1nc2nc(SCc3ccc([N+](=O)[O-])cc3)[nH]c2cc1Br	.	.	.	.	.	.	/
O=S(=O)([N-]c1nc2ccccc2nc1-[n+]1ccccc1)c1ccc(Cl)cc1	.	.	.	.	.	.	/
CC1=NN(c2ccc(F)cc2)C(=O)C1C(c1cccc(O)c1)c1c(C)[nH]n(-c2ccc(F)cc2)c1=O (stereo not given)	.	.	.	57.9	.	.	36.1
CCN(CC)C(=O)Cn1cc(C(=O)C(=O)N2CCN(c3ccccc3)CC2)c2ccccc21	.	.	.	.	.	.	/
Cc1cc(C)c2oc(C(=O)N3CCN(C)CC3)cc(=O)c2c1	.	.	.	.	.	.	/
CCOC(=O)N1CCN(C2=C(NS(=O)(=O)c3ccccc3)C(=O)c3ccccc3C2=O)CC1	.	.	.	.	.	.	/
CC1=C(C)/C(=N\OS(=O)(=O)c2ccc(C)cc2)C=CC1=O	.	.	.	44	.	.	.
Cc1occc1-c1nnc(SCC(N)=O)o1	.	.	.	.	.	.	/
Cc1cc(Nc2ccccc2)nc(NCc2ccccc2)n1	.	.	.	.	.	.	/
C=CCn1c(O)c(N=NC(=S)Nc2cccc(OC)c2)c2ccccc21	.	.	.	.	.	.	/
Nc1nc(Nc2ccccc2)nc2c1ncn2[C@@H]1O[C@H](CO)[C@@H](O)[C@H]1O	.	.	.	.	.	.	/
Cc1nc(SC(C)C(=O)NCC2CCCO2)c2cc(-c3ccccc3)sc2n1 (stereo not given)	.	.	.	.	.	.	/
O=C(CN1CCCC1)N/N=C/c1c(O)ccc2ccccc12	.	.	.	38.2	.	.	.
CC(=O)c1ccc(S(=O)(=O)N2CCC(C(=O)Nc3ncc(C)s3)CC2)cc1	/	/	.	/	/	/	/
O=C(Cc1ccccc1)Nc1nc(-c2cccc([N+](=O)[O-])c2)cs1	.	.	.	.	.	.	/
CCOC(=O)c1c(C)[nH]c(C)c1C(=O)COC(=O)c1cccc(S(=O)(=O)NC)c1	.	.	.	40.2	.	.	.
CCN1CCN(c2ccc(Cl)cc2NC(=O)c2ccc(-n3nc(C)cc3C)cc2)CC1	.	/	.	/	.	.	/
COc1ccc(CCn2c(NN)nc3c2c(=O)[nH]c(=O)n3C)cc1	.	.	.	41	.	.	.
CCCCC(=O)Nc1ccc(C(=O)NCCN2CCOCC2)cc1	.	.	.	.	.	.	/
CCCN(C(=O)Cn1ncc2c(=O)oc3ccccc3c21)c1cccc(C)c1	.	.	.	.	.	.	/
CCN(CC(=O)Nc1ccc(S(=O)(=O)N2CCCC2)cc1)Cc1ccccc1	.	.	.	.	.	.	/
COc1ccccc1NC(=O)CN(Cc1ccco1)C(=O)c1ccc(N2CCCC2=O)cc1	/	/	.	/	/	/	/
O=C1c2cccc(Cl)c2C(=O)c2c1cccc2N1CCCC1	.	.	.	44.2	.	.	.
SMILES	LYPLA2 counter	Fam108B counter	PREPL inhibitor	GSTO1 inh	LYPLA1 counter	PME-1 inh	GSTO1 inh conf
COc1ccc(CCC(=O)Nc2cccc(Cl)c2)cc1	.	.	.	.	.	.	/
CCCCCCOC(=O)c1ccc(OC(=O)c2cccnc2)cc1	.	.	.	.	.	.	/
Cc1cccc(CCNS(=O)(=O)c2ccc3c(c2)oc(=O)n3C)c1	.	.	.	55	.	.	58
Nc1nnc(CC(=O)N/N=C/c2cc([N+](=O)[O-])cc(Br)c2O)s1	.	.	.	41.0	.	.	71.0
COc1ccc(C(=O)Nc2ccc(C3CC3(Cl)Cl)cc2)cc1 (stereo not given)	.	.	.	.	.	.	/
c1ccc2[nH]c(CSc3ncnc4c3oc3ccccc34)nc2c1	.	.	.	.	.	.	/
COc1cc(OC)c(NC(=O)Nc2ccc(OC)c(OC)c2)cc1Cl	.	.	.	.	.	.	/
CCN(CC)S(=O)(=O)c1ccc(NS(=O)(=O)c2ccc3oc(=O)[nH]c3c2)cc1	.	.	.	44	.	.	58
COc1ccc(NC(=O)CSCc2cc(=O)n3nc(C4CC4)sc3n2)cc1	.	.	.	38	.	.	.
CC(=O)Nc1sc(NC(=O)c2ccccc2)nc1-c1cccs1	.	.	.	.	.	.	/
Cc1ccc(C(=O)N/C(=C\c2ccc(-c3ccccc3[N+](=O)[O-])o2)C(=O)NCCCN(C)C)cc1	.	.	.	44	.	.	.
Cc1cc[n+](-c2nc3ccccc3nc2C(=C=[N-])C#N)cc1	.	.	.	47	.	.	.
COc1ccc(CCNC(=O)Cn2cnc3ccccc3c2=O)cc1OC	.	.	.	.	.	.	/
N#CC(=C=[N-])c1nc2ccccc2nc1-[n+]1ccccc1	.	.	.	64	.	.	37
C/C(=N\OC(=O)c1ccccc1)c1cc(-c2ccc(Cl)cc2)no1	.	.	.	.	.	.	/
O=C1NC(c2ccccc2Cl)Nc2ccccc21 (stereo not given)	.	.	.	.	.	.	/
O=C(CCN1C(=O)c2cccc3cccc(c23)C1=O)N1CCOCC1	.	.	.	.	.	.	/
CNC(=O)COC(=O)c1cc(-c2ccco2)nc2ccccc12	.	.	.	40	.	.	.
Cn1c(=O)oc2cc(S(=O)(=O)NC3CCCCCCC3)ccc21	.	.	.	43	.	.	39
Cc1cc(C)n2c(=O)c3ccc(Cl)cc3nc2c1C#N	.	.	.	53	.	.	.
CC1(S(=O)(=O)O)CC(=O)c2ccccc2C1=O (stereo not given)	.	.	.	73.8	.	.	73.5
O=C(NC1CCCCC1)Oc1cc2oc(=O)sc2cc1Br	.	.	.	51	.	.	.
O=C(Nc1ccccc1)NN(C(=O)CCl)c1ccccc1	.	.	.	82.4	.	.	87.7
O=C1c2ccccc2C(=O)C12OC2c1cccc2ccccc12 (stereo not given)	.	.	.	75	.	.	71
